In PubChem BioAssay AID651821 (The Scripps Research Institute Molecular Screening Center, 2012) one finds inhibition data, which are given here for 54 molecules.

Out of some 370,000 compounds screened, about 4,700 (1.3%) were called active.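 How the source made its calls: active means inhibition above the plate cutoff, the mean of all test compounds on that plate plus 3 SD (cut at about 35% in these data); inactive means the rest.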 The sample as a whole holds a higher share of actives than the screen did.

A short description of the experiment: small molecules binding CAG repeat RNA – biochemical, fluorescence, primary screen (AID 651821).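 Further: 0% = DMSO alone and 100% = 100 µM mitoxantrone as full dye displacement; higher means more dye released from RNA so lower well fluorescence.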 Conditions: r(CAG) RNA repeat, TO-PRO-1 dye displacement fluorescence; at 3 µM; hits give high values.
Regarding `O=S(=O)(Nc1ccc2ccccc2c1)N1CCCCC1`, the inhibition was 4.05% (inactive).

For the molecule `O=C(CSc1nc2ccccc2n1Cc1ccccc1Cl)N/N=C\c1c[nH]c2ccccc12`, the inhibition was 12.2% (inactive).

As for `CC(=O)N1c2ccc(S(=O)(=O)N3CCC(C(=O)NCc4ccc(F)cc4)CC3)cc2CC1C` (centres undefined), the inhibition was 1.14% (inactive).

`COC(=O)c1cnn2c(C(F)(F)F)cc(-c3ccco3)nc12`: the inhibition was 10.2% (inactive).

`CCN1N=C(c2ccccc2)CCC1=O`: the inhibition is -0.41% (inactive).

As to `O=C(Nc1ccc(S(=O)(=O)Nc2nccs2)cc1)c1cccc(S(=O)(=O)N2CCOCC2)c1`, the inhibition is 34.7% (active).

On to `O=C1CC[C@@H](COc2ccc3[nH]cc(-c4ccccc4)c3c2-c2ccccc2)N1`, for which the inhibition is 6.86% (inactive).

Regarding `N#Cc1c(NC(=O)C2CC(Cl)=CCC2C(=O)O)sc2c1CCCCC2` (centres undefined), the inhibition is 42.8% (active).

For the molecule `Cc1ccccc1CSc1nnc(-c2ccccc2)c(=O)[nH]1`, the inhibition was 6.58% (inactive).

Consider `CN[C@H]1C[C@H]2c3cc(N4CCOCC4)ccc3CCN2C[C@H]1[C@H](C)O`, for which the inhibition is 0.53% (inactive).

Take `COC(=O)[C@]12C[C@H](CC(=O)NCc3ccccc3)C(=O)N(CCC3=CCCCC3)C1=C[C@H](C(C)(C)C)O[C@@H]2C`: the inhibition is 1.7% (inactive).

On to `CCOC(=O)[C@H]1Nc2ccc(Cl)cc2[C@@H]2[C@H]1C1CC(c3ccccc31)N2C(=O)OCc1ccccc1` (some centres undefined), for which the inhibition was 8.62% (inactive).

Turning to `Cc1ccnc(NS(=O)(=O)c2ccc(NC(=O)c3oc4ccc(F)cc4c3C)cc2)n1`, the inhibition is 33.3% (inactive).

As to `CC1CC(C)CN(S(=O)(=O)c2ccc(C(=O)NN3CCOCC3)cc2)C1` (centres undefined), the inhibition is -3.03% (inactive).

Regarding `Cc1ccc(-n2c(COc3ccccc3)nnc2SCC(=O)Nc2ccc3c(c2)OCCO3)cc1`, the inhibition was 7.21% (inactive).

For `COc1ccccc1C1C(C#N)=C(N)Oc2c1c(-c1ccccc1)nn2-c1ccccc1` (centres undefined), the inhibition is 54.6% (active).

`Cc1ccc(NC(=O)CSc2nn3c(=O)c(C)nnc3s2)cc1Cl`: the inhibition is 2.36% (inactive).

In the case of `FC(F)(F)c1cccc(Cn2ccc3ccc(-c4ccc5ccn(Cc6ccccc6)c5c4)cc32)c1`, the inhibition is 11% (inactive).

As for `CC(Oc1ccc2ccccc2c1)C(=O)NNC(=S)NC(=O)c1ccco1` (centres undefined), the inhibition is 48.2% (active).

Turning to `C[C@H](CO)N1C[C@H](C)[C@@H](CN(C)C(=O)Nc2ccccc2F)OCc2cn(nn2)CCCC1=O`, the inhibition is 0.24% (inactive).

Take `CCCN1C(=O)c2[nH]nc(-c3ccccc3)c2C1c1ccccc1` (centres undefined): the inhibition is 0.38% (inactive).

Take `COC1=C[C@H](C(=O)NCCNC(C)=O)[C@H](C)[C@@H](c2ccccc2)CC1=O`: the inhibition was 7.1% (inactive).

On to `CCOC(=O)[C@]12CCCC3=C1N(CCC3)C(=O)[C@@H](CC(=O)NCc1cccs1)C2`, for which the inhibition was -1.37% (inactive).

For the molecule `COc1cc(NC(=O)COc2ccccc2Cl)ccc1NC(=O)C(C)C`, the inhibition was -5.61% (inactive).

As to `O=S(=O)(Nc1ccc(O)c2ccccc12)c1ccc(OC(F)(F)F)cc1`, the inhibition was 39% (active).

As to `CCN1CCN(C(=O)N[C@@H](C(=O)N[C@@H]2C(=O)N3C(C(=O)O)=C(CSc4nnnn4C)CS[C@H]23)c2ccc(O)cc2)C(=O)C1=O`, the inhibition was 8.44% (inactive).

On to `O=C(COC(=O)c1ccc(NS(=O)(=O)c2cccs2)cc1O)Nc1ccc(F)cc1`, for which the inhibition is 43.1% (active).

With `COc1ccccc1/C=C/C=N/n1c(-c2ccc(Cl)cc2Cl)n[nH]c1=S`, the inhibition is 36.1% (active).

Consider `COC(=O)c1sccc1NC(=O)CSc1ccccc1NS(=O)(=O)c1cc(Cl)ccc1Cl`, for which the inhibition was 59.2% (active).

For the molecule `Cc1nc(NC(=O)C(C)(C)C)sc1[N+](=O)[O-]`, the inhibition was 2.08% (inactive).

Turning to `O=C(Nc1c(Cl)c(C2CC2)nn1-c1ccccc1)C(Cl)(Cl)Cl`, the inhibition was 2.42% (inactive).

Regarding `COc1ccc(Br)cc1/C=N/Nc1ccc(S(=O)(=O)Nc2ccccc2C(=O)O)cc1[N+](=O)[O-]`, the inhibition is 70.1% (active).

As to `CCn1cc(/C=C(\NC(=O)c2ccc(C)cc2)C(=O)NCCN2CCOCC2)c2ccccc21`, the inhibition was -0.63% (inactive).

`O=C(CN1C(=O)NC(Cc2c[nH]c3ccccc23)C1=O)Nc1ccccc1C(F)(F)F` (centres undefined): the inhibition was 2.5% (inactive).

In the case of `CC(=NNC(N)=O)c1ccc(Cl)c(-n2cccc2)c1`, the inhibition was 1.94% (inactive).

For `CCOc1cc(C)ccc1OCc1nnc(SCC(=O)Nc2cccc(C(=O)O)c2)n1-c1ccccc1`, the inhibition is 42% (active).

As to `CC1=CC=CC2=N/C(=N\S(=O)(=O)c3ccc(F)cc3F)c3ccccc3CN12`, the inhibition is -1.16% (inactive).

As to `COc1ccc(C(CNC(=O)c2ccc(S(=O)(=O)Nc3ccccc3C)cc2)N2CCOCC2)cc1` (centres undefined), the inhibition was -3.71% (inactive).

In the case of `CCOc1ccc(Br)cc1S(=O)(=O)Nc1ccc(S(=O)(=O)Nc2cc(C)on2)cc1`, the inhibition was 14.9% (inactive).

As for `COc1ccc(-c2cc(=O)oc3cc(OCC(=O)N[C@@H](Cc4c[nH]c5ccccc45)C(=O)O)ccc23)cc1`, the inhibition is 55.5% (active).

On to `COc1cc(C(=O)NCC(c2ccco2)N2CCCC2)ccc1OCc1ccccc1` (centres undefined), for which the inhibition was 3.03% (inactive).

As to `COc1ccc(S(=O)(=O)Nc2ccc3c(c2)C(=O)N([C@H](C)CO)C[C@H](C)[C@@H](CN(C)C)OCCCC[C@H](C)O3)cc1`, the inhibition is 8.48% (inactive).

Regarding `O=C(NCc1ccc(Cl)cc1)C1CCCN(c2nc3ccccc3o2)C1` (centres undefined), the inhibition is 5.58% (inactive).

Regarding `COc1ccc(-c2csc3ncnc(Oc4ccc5c(C)cc(=O)oc5c4)c23)cc1`, the inhibition was 0.56% (inactive).

With `CCc1nnc(NC(=O)CCN(c2ccc(C)cc2)S(=O)(=O)c2ccccc2)s1`, the inhibition was 1.09% (inactive).

On to `COc1ccc(NC(=O)c2cn(-c3ccccc3)nc2SC)cc1`, for which the inhibition is 5.53% (inactive).

Regarding `CC(C)Nc1nnc(SCC(=O)c2c[nH]c3ccccc23)s1`, the inhibition is 3.39% (inactive).

Turning to `CC(C)c1nc(SCC(=O)Nc2cccc(C(=O)O)c2)c2c3c(sc2n1)CCCC3`, the inhibition is 69.3% (active).

Take `Cc1cccc(C(=O)Nc2c(-c3ccc(F)cc3)nc3ncccn23)c1`: the inhibition was 0.58% (inactive).

As to `CCc1ccc(C(=O)CSc2nnc(C)c(=O)[nH]2)cc1`, the inhibition is 1.9% (inactive).

As to `CCCCN1C(=O)/C(=C2/C=CC=CN2C)SC1=S`, the inhibition is -1.7% (inactive).

In the case of `Cn1cc(S(=O)(=O)Nc2ccc(Cl)cc2Cl)c(=O)n(C)c1=O`, the inhibition is 1.76% (inactive).

As to `COc1cc(C)c(C)cc1S(=O)(=O)N1CCCc2ccccc21`, the inhibition is -3.84% (inactive).

As for `CC1(C)OC(=O)C2=C(CC(CCc3ccccc3)OC2c2ccc(Cl)cc2)O1` (centres undefined), the inhibition is 3.44% (inactive).
